# This is a sample that favours compounds with a hit; in the whole collection about 2.3% have one here.
# KKLEB tox: cytotoxicity in KKLEB CF airway cells, primary screen, cytotoxicity control for CF NF-kB inhibitor project, cell-based, uHTS, fluorescence assay plates. KKLEB CF airway cells viability, ATPlite luminescence, overnight; stronger effect = lower value; cells stimulated with P. aeruginosa culture filtrate. activity change (cytotoxicity), % at 5 µM. 360,000 compounds, 0.36% hits;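 active = corrected activity change at or below -50% at 5 µM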
# CF NFkB inh: inhibitors of PAF-induced NF-kB signaling, primary screen, cell-based, GFP fluorescence, uHTS | inhibition, % at 5 µM | AID 588850, 2011 | KKLEB NF-kB-GFP reporter, GFP fluorescence overnight | 360,000 compounds, 0.86% hits;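 active = at least 50% inhibition at 5 µM, scaled per plate between neutral and stimulator controls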;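 note: PAF is a Pseudomonas aeruginosa culture filtrate used as stimulus; plate controls were PAF-stimulated DMSO wells for no effect and unstimulated DMSO wells for full effect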
# HIF-2a inh: HIF-2a reporter inhibitors, primary screen, luminescence, 786-0 RCC cells; 786-0 RCC cells HIF-2a reporter, luciferase luminescence, overnight; inhibition, % at 18.8 µM; 360,000 compounds, 0.72% hits;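 active = inhibition of the luminescence signal of 40% or more relative to plate controls, in a single-dose primary screen at 18.75 µM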
# hiPSC survival: enhancers of single-cell hiPSC survival, primary screen, ATPlite luminescence; 100% = ROCK inhibitor wells, 0% = DMSO; survival enhancement, % at 20 µM; 360,000 compounds, 0.044% hits; in the data active = survival enhancement above about 18%;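 note: cells exposed to compounds for 16 hours before the ATP read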
# TWEAK Fn14 block: inhibitors of TWEAK-Fn14 signaling, primary screen, luciferase reporter cells, uHTS. inhibition, % at 10 µM. 360,000 compounds, 2% hits. AID 1159606, 2016. TWEAK-stimulated Fn14 reporter cells, luciferase luminescence, 8 h; in the data active = inhibition above about 50%
# LGR2 antag: inhibitors of bursicon-induced LGR2 CRE-luciferase signal, primary screen, cell-based, HEK293, CRE-luciferase reporter, bursicon stimulation | Drosophila bursicon receptor LGR2 (rickets) | bursicon-stimulated, 4 h | inhibition, % at 9.99 µM | 380,000 compounds, 0.35% hits | AID 720647, 2013;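 active = drop in luminescence signal, shown as inhibition above about 50% in the replicate tests, limit read from the data, passing the limit was not always enough; inconclusive = probably only some replicates passing the limit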;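 note: agonist challenge used bursicon conditioned medium at about half maximal strength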
# CF NFkB inh conf: inhibitors of PAF-induced NF-kB signaling, retest, confirmation, cell-based, GFP fluorescence, single concentration. shares compounds with CF NFkB inh. KKLEB CF airway cells, overnight. inhibition, % at 5 µM. 1,300 compounds, 64% hits; in the data active = inhibition above about 40%;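 note: stimulus PAF is a Pseudomonas aeruginosa filtrate and not platelet activating factor; plate controls were DMSO wells with stimulus for no effect and unstimulated DMSO wells for full effect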
# An asterisk follows results filed as active; ? = inconclusive; . = no result given.
SMILES,KKLEB tox,CF NFkB inh,HIF-2a inh,hiPSC survival,TWEAK Fn14 block,LGR2 antag,CF NFkB inh conf
CC[C@@H]1CC=C[C@H]2[C@H]1C(=O)N(Cc1ccccc1)[C@H]2c1ccoc1,-19,59*,32,-4,29,.,13
Cc1ccc(CNc2ncnc3ccc(-c4ccc(CO)o4)cc23)o1,-34,53*,34,-4,0,13,81*
Nc1cccc2c1C(=O)N(C(=O)/C=C/c1ccc(F)cc1)C2=O,-24,65*,29,0,84*,47,15
CC(C)(C)C(=O)N1CCN(c2ccc(NC(=O)c3ccco3)cc2)CC1,-1,1,-24,0,1,6,.
CO[C@H]1CN(C)C(=O)c2ccc(NC(C)=O)cc2OC[C@H](C)N(CCc2ccccc2)C[C@H]1C,.,.,.,.,.,-12,.
O=C1C2C(C(=O)N1/N=C/c1ccc([N+](=O)[O-])o1)C1C=CC2C12CC2 (stereo not drawn),6,-7,13,-2,49,4,.
CCCN(CC)c1ncnc2[nH]ncc12,6,81*,14,2,67*,17,63*
CCC(CO)Oc1cc(NCc2ccc(Cl)cc2Cl)c2ncn(C(C)C)c2c1 (stereo not drawn),-2,60*,20,1,18,20,45*
C[C@H](CO)N1C[C@H](C)[C@@H](CN(C)S(=O)(=O)c2ccc(Cl)cc2)Oc2ccc(NS(=O)(=O)c3ccc(F)cc3)cc2C1=O,.,.,.,.,.,-10,.
COc1cc(C(=O)Nc2nnc(-c3sccc3C)s2)cc(OC)c1OC,-45,54*,-14,1,-8,.,59*
CC(C)c1nc(SCC(=O)N2CCCc3ccccc32)c2c(=O)n(C)c(=O)n(C)c2n1,-8,64*,0,1,40,11,12
COc1ccc(-c2csc(NC(=O)CSc3nc(C)cs3)n2)cc1,2,0,-147,0,-34,.,.
COc1cc(C(=O)NCc2ccc(-c3nc4ccccc4s3)cc2)cc(OC)c1OC,-20,22,-114,0,-40,.,.
CN(C)c1ccc(/C=C/C(=O)c2ccc3c(c2)OCO3)cc1,-8,-26,-100,0,-12,.,.
O=C1OC(c2ccccc2)(c2cc(Br)ccc2O)c2ccccc21 (stereo not drawn),-20,75*,32,-1,56*,24,49*
Nc1c(Cl)c(Cl)nc(C(=O)N/N=C/c2cccnc2)c1Cl,-8,51*,4,-1,26,6,40
CCCCN1C(=O)C(=O)c2cc(Cl)ccc21,-8,63*,9,-4,4,7,47*
Cc1ccc(S(=O)(=O)Nc2ccc3c(c2)C(=O)N([C@H](C)CO)C[C@@H](C)[C@@H](CN(C)C(=O)Nc2c(C)noc2C)OCCCC[C@@H](C)O3)cc1,.,.,.,.,.,12,.
COc1ccc(CNC(=O)C[C@H]2C=C[C@H](NC(=O)CN(C)C)[C@@H](CO)O2)cc1,.,.,.,.,.,15,.
CCC1(O)CC2CN(CCc3c([nH]c4ccccc34)C(C(=O)OC)(c3cc4c(cc3OC)N(C=O)C3C(O)(C(=O)OC)C(OC(C)=O)C5(CC)C=CCN6CCC43C65)C2)C1 (stereo not drawn),-8,58*,32,-4,15,-30,92*
C[C@@H]1CN([C@H](C)CO)C(=O)c2cccc(NC(=O)Nc3ccccc3)c2O[C@H]1CN(C)S(=O)(=O)c1cccs1,.,.,.,.,.,-2,.
CCN(CC)c1ccc(C(=O)n2cnc3ccccc32)cc1,-4,3,-261,6,34,.,.
CC1(O)CC(c2ccc(Cl)cc2)=NN1C(=O)c1ccc(Cl)cc1 (stereo not drawn),-38,58*,16,0,27,-11,76*
O=C(CCCN1C(=O)/C(=C\c2ccccc2)SC1=S)Nc1cccc(C(=O)O)c1,4,-16,3,-1,-1,13,.
Nc1ccc2oc(-c3ccccn3)nc2c1,3,1,-162,-4,4,.,.
SMILES,KKLEB tox,CF NFkB inh,HIF-2a inh,hiPSC survival,TWEAK Fn14 block,LGR2 antag,CF NFkB inh conf
CCCN1C[C@@H](C)[C@H](OC)CN(C)C(=O)c2cc(NC(=O)c3ccc(F)cc3)ccc2OC[C@H]1C,.,.,.,.,.,3,.
O=C(Cc1ccccc1)Nc1ccc2c(c1)OC1(CCCC1)O2,0,3,-298,0,-21,-63,.
CCCc1nc(Cl)c(C#N)c2c1CCCC2,-12,68*,18,4,44,-5,76*
CC(C)[C@H](CO)Nc1nc(NCc2ccc(S(N)(=O)=O)cc2)c2ncn(C(C)C)c2n1,-16,71*,24,-4,27,53*,104*
COc1ccc(NC(=O)N(C)C[C@@H]2Oc3ccc(NS(=O)(=O)c4c(C)noc4C)cc3CC(=O)N([C@H](C)CO)C[C@@H]2C)cc1,.,.,.,.,.,-9,.
C=CCn1c(NS(=O)(=O)c2ccccc2)c(S(=O)(=O)c2ccc(C)cc2)c2nc3ccccc3nc21,7,-8,16,1,0,-1,.
C[C@@H]1CN([C@@H](C)CO)C(=O)c2cc(NC(=O)Cc3ccccc3)ccc2O[C@@H](C)CCCCO[C@@H]1CN(C)C(=O)c1ccncc1,.,.,.,.,.,-7,.
O=S1(=O)CCC(NC(=S)NC2CCS(=O)(=O)C2)C1 (stereo not drawn),-3,15,4,-1,12,17,.
CN1/C(=C\C(=O)COc2ccc3c(c2)OCO3)C(C)(C)c2ccccc21,1,-1,8,-3,64*,.,.
COc1cccc(CNc2nc3cc(-c4ccccc4)sc3c(=O)n2C)c1,-2,-2,-102,2,30,5,.
COCCC1CCCCN1C(=O)c1cc(COc2ccc(C)nc2)on1 (stereo not drawn),-95*,69*,-65,0,2,1,.
C=CC[C@@H](CC(=O)N[C@H](CO)Cc1ccccc1)C(=O)NC[C@H](OC(=O)[C@@H](CC=C)Cc1ccc(F)cc1)c1ccccc1,-41,54*,-2,-2,29,29,63*
COc1ccccc1-c1cc(NC=O)c2ncc(-c3cccc(C(=O)N(C)C)c3)n2c1,-14,38,12,-2,-7,12,.
CCC(=NCc1ccccc1)c1c(C(F)(F)F)[nH]n(-c2nc3ccccc3s2)c1=O,10,-9,-89,-3,41,.,.
CCN(c1ccc(OC)cc1)c1ncnc2nc[nH]c12,3,66*,18,-1,59*,16,86*
CCc1nc2ccc(C(=O)Nc3cccc(OCC(=O)N(C)C)c3)cn2c1N(C)Cc1cc2ccccc2s1,-10,53*,-19,1,35,13,14

# Screening data (PubChem)
